Assay results published in PubChem BioAssay.

Test system: Inhibin beta A chain (activin A)
Experiment: INHBA (activin A) binders on microarrays, primary screen, biochemical, small-molecule microarray, 635 nm fluorescence scan (AID 1107);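 note: mouse activin A protein probed at 4.33 µg/mL on printed slides; score merges bound-protein fluorescence near 667 nm with spot signal-to-noise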
Conditions: small-molecule microarray binding, higher = more signal

Structure (SMILES)	composite z-score
CC(=O)OC[C@H]1O[C@@H](ON=C(C)C)[C@H](OC(C)=O)[C@@H](OC(C)=O)[C@@H]1OC(C)=O	-2.17
CC(C)CON=C1C[C@@H](O)[C@@H](O)[C@@H]2[C@@H]3C(=O)N(c4ccc(F)cc4F)C(=O)[C@@H]3CC[C@@H]12	-0.287
C=C(C)C(=O)OC[C@H]1CN2[C@@H](CC[C@@H](C)[C@@H]2c2ccc(Br)cc2)C(=O)O1	1.26
CC(CCN1CCCc2nc(C)c(C)cc21)=NOC[C@@H](O)COCc1ccco1	1.96
O=C1C=C[C@@H](O)[C@@H]2[C@@H]3C(=O)N(Cc4ccc5c(c4)OCO5)C(=O)[C@@H]3CC[C@@H]12	-0.513
CC(C)(C)N1C(=O)[C@H]2[C@H]3[C@H](O)[C@H](O)CC(=NOC[C@@H](O)COCc4ccco4)[C@@H]3CC[C@H]2C1=O	0.426
C=CC[C@@H]1C=CC(ON=C(C)C)[C@@H](CO)O1 (some centres not stated)	1.14
CCC1=NOC(CCC2CC(OC(=O)NCc3cccc4c3OCO4)CC3(CCCC(COC(=O)NCCc4ccc(Cl)cc4)O3)O2)C1 (configuration not stated)	0.0081
C#CCCCON=C1C[C@@H](O)[C@@H](O)[C@@H]2[C@@H]3C(=O)N(C4CCCCC4)C(=O)[C@@H]3CC[C@@H]12	0.265
CC(=O)OC[C@H]1O[C@H](CC=NOC[C@@H](O)COCc2ccco2)C=C[C@@H]1OC(C)=O	1.14
CC(C)=NOC(C)CN1CCCc2nc(C)c(C)cc21 (configuration not stated)	0.206
CCOC(=O)[C@H](Cc1ccccc1)NC(=O)CCC1CC(OC(=O)NCc2cccc3ccccc23)CC2(CCCC(COC(=O)NCC3CCCCC3)O2)O1 (some centres not stated)	0.381
